DAX1 inh-1: inhibitors of DAX1 repression of SF-1 activated StAR promoter; AID 652010; HEK293T StAR-luciferase reporter, SF-1/DAX-1 repression relief; 1.1% of 370,000 active; inhibition, % at 6.8 µM;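 active means inhibition above the mean over all tested compounds plus 3 SD, cut at about 3.6% in these data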;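 further: 0% = DAX-1 cells with DMSO and 100% = cells lacking DAX-1 with DMSO; higher inhibition means more luminescence from relief of DAX-1 repression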
ssDAF12 agonist: activates DAF-12 receptor from parasite S. stercoralis; AID 652126; 1% of 370,000 active; activation, % at 6.8 µM; HEK293 ssDAF-12/GRIP1 lit1-tk-luc reporter, luminescence; % of 3 µM dafachronic acid response;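 active means activation above the mean over all tested compounds plus 3 SD, cut at about 0.9% in these data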;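 further: 0% = DMSO-only wells and 100% = 3 µM delta7-dafachronic acid wells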
hgDAF12 agonist: hgDAF-12 agonism, primary luciferase screen | HEK293 GAL4-hgDAF12 UAS-luciferase reporter, agonist luminescence; normalized to butyrate control | activation, % at 6.8 µM | 1.8% of 370,000 active | AID 687014;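 active means activation above a cutoff set at the mean of all screened compounds plus 3 SD, cut at about 10% in these data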;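 further: 0% = DMSO wells and 100% = sodium butyrate wells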
hcDAF-12 act: activators of H. contortus DAF-12 nuclear receptor; HEK293 hcDAF-12 lit1-tk-luc reporter, luminescence; 0% DMSO, 100% Δ7-dafachronic acid; activation, % at 6.8 µM; 1.4% of 370,000 active; AID 652067;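 active means activation above the mean of all tested compounds plus 3 SD, cut at about 5.5% in these data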;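 further: 100% = response to 3 µM Δ7-dafachronic acid high control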
AHR act: human AHR activation | 2.5% of 320,000 active | activation, % at 5 µM | AHR-responsive luciferase reporter cells, luminescence | P35869; in the data active means activation above about 47%;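 further: 0% = vehicle wells and 100% = reference agonist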
DAX1 inh-2: inhibitors of human orphan nuclear receptor DAX1 (NR0B1); P51843; HEK293 Gal4-DAX1 luciferase reporter, luminescence; inhibition, % at 6.75 µM; 0.99% of 340,000 active; AID 504766;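 active means inhibition above the mean over all tested compounds plus 3 SD, cut at about 4.2% in these data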;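 further: 0% = DAX1-transfected cells with DMSO and 100% = empty-vector control cells with DMSO; inhibition shows as a rise in luminescence from relieved DAX1 repression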
Target sequence (P51843 207-470 limits assumed): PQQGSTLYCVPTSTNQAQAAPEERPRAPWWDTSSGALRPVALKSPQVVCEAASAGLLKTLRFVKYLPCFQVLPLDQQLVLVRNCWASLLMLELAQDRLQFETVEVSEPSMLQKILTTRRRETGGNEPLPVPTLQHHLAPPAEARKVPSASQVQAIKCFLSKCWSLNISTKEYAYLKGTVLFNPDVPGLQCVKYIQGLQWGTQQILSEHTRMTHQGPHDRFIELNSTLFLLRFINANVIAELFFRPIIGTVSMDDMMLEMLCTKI
DAX1 conf: NR0B1 (human) inhibition, confirmation; AID 652134; HEK293T StAR-promoter luciferase reporter, SF-1/DAX-1 repression; shares compounds with DAX1 inh-1; inhibition, % at 6.8 µM; 87% of 2,400 active;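 active means inhibition above the average of every tested compound plus 3 SD, cut at about 3.8% in these data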;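 further: 0% = DAX-1 cells with DMSO and 100% = no DAX-1 control cells with DMSO; active compounds raise luminescence by relieving repression of the StAR reporter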
SF1 mutant ctr: nonselective inhibitor or artifact in SF-1 mutant DAX1 counter-screen; shares compounds with DAX1 inh-1; HEK293 StAR-luciferase, SF-1 AF2 mutant, luminescence; inhibition, % at 6.8 µM; 78% of 2,400 active;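 active means inhibition above the mean of all tested compounds plus 3 SD, cut at about 3% in these data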;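 further: 0% = DAX-1 transfected cells with DMSO and 100% = cells without DAX-1 with DMSO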
LXR ag: counter-screen for hcDAF-12 agonists: agonists of human LXR-beta | shares compounds with hcDAF-12 act | 3,400 tested, under 10 active | AID 743027 | activation, % at 6.8 µM | HEK293 Gal4-LXR tk-luc reporter, luminescence, 24 h; normalized: DMSO 0%, positive control 100%;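 active means mean percent activation of the reporter above a cutoff set as the average over tested compounds plus their standard deviation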
hcDAF12 ag: hcDAF-12 agonism, confirmation assay; 61% of 3,400 active; activation, % at 6.8 µM; shares compounds with hcDAF-12 act; HEK293 hcDAF-12 lit1-tk-luc reporter, luminescence; % of Δ7-dafachronic acid response;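 active means mean activation across triplicate tests above the threshold derived from the earlier primary screen, cut at about 5.5% in these data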;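 further: 0% = DMSO only wells and 100% = 3 µM Δ7-dafachronic acid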
hgDAF12 conf: confirmation of H. glycines DAF-12 agonists. HEK293 GAL4-hgDAF12 luciferase reporter, agonist mode; percent of butyrate response. shares compounds with hgDAF12 agonist. activation, % at 6.8 µM. AID 743050. 80% of 3,300 active;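 active means mean activation over triplicate wells above the hit cutoff derived from the earlier primary screen, cut at about 11% in these data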;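 further: 0% = DMSO low control and 100% = 2 mM sodium butyrate high control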
LXR ag 2: activates human LXR-beta, counter-screen for DAF-12 agonists | shares compounds with hgDAF12 agonist | HEK293 Gal4-LXR luciferase reporter, 24 h | 3,300 tested, under 10 active | activation, % at 6.8 µM;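 active means mean activation of the triplicate above a set limit carried over from the primary screen, none filed active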
An asterisk follows results filed as active; . = no result shown. This is a sample that favours compounds with a hit; in the whole collection about 5.7% have one here.

SMILES	DAX1 inh-1	ssDAF12 agonist	hgDAF12 agonist	hcDAF-12 act	AHR act	DAX1 inh-2	LXR ag	hcDAF12 ag	others
CC[C@H]1CN2CCC1C[C@@H]2[C@@H](O)c1ccnc2ccc(OC)cc12 (stereo partly drawn)	0	-2	-5	-1	.	1	.	.
CCCc1nc2ccccc2c(=O)n1-c1ccccc1OC	0	-1	0	-2	3	-1	.	.
NC(Cc1ccccc1)c1nc2ccccc2[nH]1 (stereo not drawn)	0	0	1	2	8	2	.	.
CCOc1ccc(N2C(=O)NC(=O)/C(=C\c3cc(OC)c(OC)cc3[N+](=O)[O-])C2=O)cc1	.	.	.	.	11	-1	.	.
Cn1cc(C(=O)N2CCC3(CC2)OCCO3)c2c3ccccc3n(C)c2c1=O	1	-1	1	-1	0	0	.	.
CC12CC[C@H]3[C@@H](CCC4(O)C[C@H](O)CCC34/C=N/NC(=O)c3ccccc3O)C1(O)CCC2C1=CC(=O)OC1 (stereo partly drawn)	1	1	-3	17*	20	1	0	6.8*
CCCCn1c(N)c(C(=O)NCc2cccs2)c2nc3ccccc3nc21	-2	-1	-4	-1	39	-2	.	.
COc1ccccc1/C=N/N=C(/N)N[N+](=O)[O-]	0	-2	16*	0	13	0	.	.	hgDAF12 conf=1;LXR ag 2=0
Cc1cc(/C=C2\C(=O)NC(=O)N(c3ccc(Br)cc3)C2=O)c(C)n1C	0	-1	-1	7.1*	64*	0	0	-1
Cn1c(O)c(/C=C2\C=Nc3ccccc32)c(=O)n(C)c1=O	0	0	0	7.7*	23	0	0	5
Cc1ccc(-c2nc(N3CCOCC3)s[n+]2-c2ccccc2)cc1	4.0*	1.5*	15*	12*	2	1	1	5	hgDAF12 conf=8;LXR ag 2=1
O=C(Nc1cccc(Br)c1)c1c(O)c2c(n(Cc3ccccc3)c1=O)CCCC2	0	-1	1	1	-1	.	.	.
N/C(=N\N=C\c1ccc(O)cc1O)N[N+](=O)[O-]	0	-1	0	0	1	-1	.	.
CN(C)C(=O)Oc1ccc(-c2cn3cc(Cl)ccc3n2)cc1	6.1*	1	17*	7.8*	-5	-1	1	4	DAX1 conf=16*;SF1 mutant ctr=6.3*;hgDAF12 conf=15*;LXR ag 2=1
O=c1[nH]c(=S)n(C2CC2)c(O)c1C=NCC1CCCO1 (stereo not drawn)	0	-2	-1	-1	-4	0	.	.
CC1CC(OP(O)(=S)c2ccc(N(C)C)cc2NC(=O)c2cccs2)CC(C)(C)C1 (stereo not drawn)	2	0	11*	8.8*	12	2	0	4
C=C1C(C)C2C(Cc3ccccc3)NC(=O)C23OC(=O)/C=C/C(O)CCCC(C)C/C=C/C3C1O (stereo not drawn)	-3	-1	-3	-3	.	-2	.	.
COc1ccccc1CCNCc1cc2c(cc1[N+](=O)[O-])OCO2	0	0.9*	1	8.4*	46	1	0	-1
COc1ccccc1N(CC(=O)NC1CCCC1)C(=O)c1cnn(C(C)C)c1	-1	-1	-1	-1	2	1	.	.
N#CC1=C(N)Oc2c(c(=O)oc3ccccc23)C1c1ccncc1 (stereo not drawn)	-1	-2	0	-2	3	0	.	.
COc1ccc(-n2nc(C(=O)NCC(=O)N3CCC4(CC3)OCCO4)c3ccccc3c2=O)cc1Cl	1	1	14*	6.6*	6	3	0	4	hgDAF12 conf=12*;LXR ag 2=0
Cc1ccc(OCCOc2cccc(C=C3C(=O)NC(=O)NC3=O)c2)cc1	3	1.1*	12*	6.6*	-1	-3	1	7.3*
Nc1cc(C(=O)Nc2ccccc2F)ccc1N1CC2CC(C1)c1cccc(=O)n1C2 (stereo not drawn)	1	-1	3	7.0*	.	0	0	0
O=C(c1cc2c(s1)-c1ccccc1OC2)N1CCC2(CC1)OCCO2	0	0	14*	3	3	3	.	.	hgDAF12 conf=19*;LXR ag 2=1
CC(=Nc1ccccc1N)c1c(O)n(C)c(=O)n(C)c1=O	0	1	8	6.6*	8	4.5*	0	1
SMILES	DAX1 inh-1	ssDAF12 agonist	hgDAF12 agonist	hcDAF-12 act	AHR act	DAX1 inh-2	LXR ag	hcDAF12 ag	others
COc1cc(/C=C2/C(=O)NC(=O)N(c3ccccc3)C2=O)ccc1O	0	0	2	7.0*	12	2	0	1
CC(C)[C@H](NC(=O)N1C[C@H]2C[C@@H](C1)c1cccc(=O)n1C2)C(=O)Nc1ccccc1F	0	-1	-1	-2	-1	1	.	.
COC(=O)C(O)(c1ccc(NC(=S)NC(=O)c2ccc(Cl)cc2Cl)cc1)C(F)(F)F (stereo not drawn)	0	-1	-3	-2	-3	2	.	.
CC1CCN(CC(=O)c2ccc3c(c2)OCCO3)CC1	8.0*	0	17*	8.9*	14	3	2	8.3*	DAX1 conf=14*;SF1 mutant ctr=8.6*;hgDAF12 conf=16*;LXR ag 2=1
COCCN1C(=O)NC(=O)/C(=C\c2ccc(F)cc2)C1=O	0	-2	5	-1	2	0	.	.
CN1C(=O)NC(=O)[C@]2(Cc3ccccc3N3CCN(c4ccccc4)CC32)C1=O (stereo partly drawn)	2	0	8	4	15	2	.	.
O=C1NC(=O)[C@]2(Cc3ccccc3N3CCN(c4ccccc4)CC32)C(=O)N1c1ccccc1 (stereo partly drawn)	1	1.8*	8	7.6*	10	1	0	0

High-throughput results from PubChem.
